Source: PubChem
Rows were chosen to be rich in hits. Some 4.6% of all compounds tested hit in one or more screens of this group.
D1 potentiator: Potentiators of Human D1 Dopamine Receptor: qHTS | D(1A) dopamine receptor (Homo sapiens), P21728 | potentiation, % at 10 µM | 360,000 tested, 0.036% active | AID 504651, 2011 | HEK293 TREx D1 cells, calcium flux, dopamine EC20 potentiation; in the data active = potentiation above about 30%; note: 0% is about no effect
TRHR PAM: qHTS for Small Molecule Agonists and Allosteric Enhancers of Human TRH Receptor: Primary Screen for Enhancers; 360,000 tested, 0.66% active; TRHR cells, fluo-8 calcium fluorescence, EC20 TRH enhancement; Thyrotropin-releasing hormone receptor (Homo sapiens), P34981; enhancement, % at 2 µM; in the data active = enhancement above about 30%; note: 0% is about no effect
Target sequence (P34981 whole entry, looked up): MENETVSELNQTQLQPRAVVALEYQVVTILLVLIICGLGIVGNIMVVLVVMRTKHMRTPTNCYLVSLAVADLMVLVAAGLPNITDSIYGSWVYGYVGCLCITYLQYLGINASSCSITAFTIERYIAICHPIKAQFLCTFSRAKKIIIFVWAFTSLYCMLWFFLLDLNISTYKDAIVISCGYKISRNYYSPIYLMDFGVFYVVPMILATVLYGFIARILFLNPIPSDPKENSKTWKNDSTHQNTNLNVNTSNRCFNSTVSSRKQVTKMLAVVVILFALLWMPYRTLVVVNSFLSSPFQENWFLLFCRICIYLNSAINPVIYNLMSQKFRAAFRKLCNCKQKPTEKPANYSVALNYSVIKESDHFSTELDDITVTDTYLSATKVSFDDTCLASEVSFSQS
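TRHR-expressing cells loaded with fluo-8 calcium dye were read kinetically (ex 480/em 530) during compound addition, then stimulated with an EC20 of TRH (10 nM final). Enhancement of the Gq-mediated intracellular calcium response was scored.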
D1 agonist: Allosteric Agonists of the Human D1 Dopamine Receptor: qHTS | D(1A) dopamine receptor (Homo sapiens), P21728 | HEK293 T-REx D1 cells, calcium flux, agonist mode | activation, % at 2 µM | 360,000 tested, 1% active | AID 504660, 2011; note: 0% is about no effect
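Agonism was scored from calcium flux recorded over 180 s (1 read/s) after pintool compound addition, following a 10-cycle baseline. Cells were inducible force-coupled HEK293 TREx D1, plated overnight at 30 C and loaded with no-wash calcium dye.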
D1 antagonist: Antagonist of Human D 1 Dopamine Receptor: qHTS; D(1A) dopamine receptor (Homo sapiens), P21728; HEK293 TREx D1 cells, calcium flux, dopamine EC80; active compounds read low; activity change, negative = inhibition, % at 10 µM; 360,000 tested, 3.2% active; in the data active = activity change below about -30%; note: % is set by controls: 0 for no effect and ±100 for the full control effect
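Cells carrying a force-coupled, tetracycline-inducible human D1 receptor report calcium flux. Each well gets a 10 s baseline, compound with 180 s monitoring, then an EC80 dopamine stimulus with a second 180 s kinetic read.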
TRHR ag: qHTS for Small Molecule Agonists and Allosteric Enhancers of Human TRH Receptor: Primary Screen for Agonists | Thyrotropin-releasing hormone receptor (Homo sapiens), P34981 | TRHR cells, calcium flux fluo-8, FDSS agonist mode | activation, % at 2 µM | 360,000 tested, 0.18% active | AID 493084, 2011; note: 0% is about no effect
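TRHR-expressing cells loaded with fluo-8 calcium dye; 23 nL library compound pin-transferred, kinetic FDSS fluorescence (Ex 480/Em 530) recorded about 180 s for agonist-induced calcium release, before a 10 nM TRH EC20 addition for potentiator mode.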
* = called active by the depositor; x = not tested or not shown; ! = a repeat was not active. Cut-off read from the data, not from the text of the source, unless noted: active = activation above about 30%; inactive = the rest.

SMILES	D1 potentiator	TRHR PAM	D1 agonist	D1 antagonist	TRHR ag
COc1ccccc1N1CCN(C(=O)c2ccc(COc3cccc4c3OC(C)(C)C4)cc2)CC1	7	-3	1	7	0
O=C(C1COc2ccccc2O1)N1CCN(c2nc3c(F)cccc3s2)CC1 (configuration not stated)	-1	-2	0	x	1
CCOc1ccc(N2C(=O)C3CCCN3C2=O)cc1 (configuration not stated)	8	4	0	-17	0
O=C1C(Cc2ccccc2)Nc2ncnc(N3CCCCC3)c2N1Cc1ccc(Cl)cc1 (configuration not stated)	6	-3	0	13	1
C[C@@H](NC(=O)c1nc[nH]c1C(=O)N[C@@H](Cc1ccccc1)C(=O)OCc1ccccc1)c1ccccc1	-1	6	2	-17	1
CC(=O)Nc1ccc(S(=O)(=O)NCCSCc2ccc(Cl)cc2Cl)cc1	-7	-1	15	-31*	0
CCN1CCN(c2ncc3c(n2)CCN(Cc2sccc2C)C3)CC1	0	1	6	-9	0
COc1ccccc1N1CCN(CCCNC(=O)c2cnn(-c3ccccc3)c2C2CCN(C(=O)OC(C)(C)C)CC2)CC1	-9	8	2	-7	-1
CC1Cc2ccccc2N1C(=O)CSc1nnc(-c2ccccc2Cl)o1 (configuration not stated)	-3	-5	0	-17	1
CN(C)c1ccc2c3c(cccc13)C(=O)N(c1ccccc1)C2=O	1	-1	22	-6	18
COc1ccccc1/C=C/C(=O)c1ccccc1	-6	-4	1	3	-1
Cc1ccc2nc(N/C(=N/S(=O)(=O)c3ccc(F)cc3F)c3ccccc3)sc2c1	1	3	13	3	-1
O=C(Nc1ccc(F)cc1)C(Sc1nc2ccccc2[nH]1)c1ccccc1 (configuration not stated)	-4	-3	11	-42*	0
COc1ccc(C2CCCN2C(=S)Nc2ccccc2C)cc1OC (configuration not stated)	-14	0	5	-8	0
O=C(Nc1cccc(Cl)c1)N(CCN1CCOCC1)Cc1cccc(Cl)c1	-13	-1	48*	-38*	0
COc1ccc(Cl)cc1NC(=O)c1ccccc1C	-18	-3	1	-44*	0
CCc1sc(-c2c(C#N)c(N)nc3c2CCCCCC3)cc1[N+](=O)[O-]	20	3	73*	22	4
CCOC(=O)c1sc2nc(C)nc(Nc3ccc(OC)cc3)c2c1C	-1	-1	2	-30*	-1
COc1ccc(CNC(=O)Cc2coc3ccc(C)cc23)cc1	-3	1	6	-35*	-1
CSc1nc2ccc(S(=O)(=O)Nc3c(C)n(C)n(-c4ccccc4)c3=O)cc2s1	-7	2	0	-91*	0
FC(F)(F)c1cc(N2CCNCC2)c2ccccc2n1	-1	10	2	7	0
O=C(CN1CCN(C(=O)CCC(=O)N2CCC(c3ccccc3)=N2)CC1)Nc1ccc(F)cc1	-6	-2	4	-41*	0
COc1ccc(NC(=O)CCc2c(C)nc3nc(CNC(=O)OC(C)(C)C)nn3c2C)cc1OC	1	-5	0	2	0
CCOC(=O)c1c(C)n(-c2ccc(C)cc2)c2ccc(OCC(O)CNCC3CCCO3)cc12 (configuration not stated)	0	1	60*	35	0
COc1ccc(Cl)cc1NC(=S)NCCCN1CCCC1=O	-3	1	3	-28	-1
SMILES	D1 potentiator	TRHR PAM	D1 agonist	D1 antagonist	TRHR ag
Cc1ccc(NC(=S)NC(=O)Cc2ccccc2)c(O)c1	0	1	33*	-10	2
CSCCC(NS(=O)(=O)c1ccccc1F)C(=O)Nc1ccncc1 (configuration not stated)	-3	-4	3	19	0
COC(=O)Cn1c(=NC(=O)CCS(=O)(=O)c2ccccc2)sc2c(OC)ccc(OC)c21	0	8	0	9	0
CN(C)n1cccc1/C=C(\C#N)S(=O)(=O)c1ccc(Cl)cc1	-4	3	3	3	0
CCn1cnc2c(Nc3cc(F)cc(F)c3)nc(C(=O)COc3c(F)c(F)cc(F)c3F)nc21	-6	-4	1	-4	-1
O=[N+]([O-])c1ccc(S(=O)(=O)Nc2nc3ccccc3nc2Nc2ccccc2)cc1	-7	-5	0	0	0
O=C(CSc1nc2c(c(=O)n1-c1ccc(Cl)cc1)SCC2)NCC1CCCO1 (configuration not stated)	-13	6	5	-32*	-1
CC(C)N(Cc1ccccc1)C(=O)C1CCCN(c2ncnc3onc(-c4ccc(F)cc4)c23)C1 (configuration not stated)	-8	-3	3	-7	-1
CCC(CC)C(=O)Nc1cccc(-c2cn3cccnc3n2)c1	4	5	3	-34*	0
CCCC1=C(C(=O)OCC)C(c2ccc(OC)c(C)c2OC)C(C#N)=C(N)O1 (configuration not stated)	12	-3	56*	4	8
O=C(COc1ccccc1)N1CCN(c2ccccc2)CC1	-3	-2	3	-35*	-1
CCOc1ccc(-c2cnc(NCc3cccc4ccccc34)n2CCOC)cc1	-6	-3	18	-58*	0
COc1ccc(NC(=O)CCCN(C)S(=O)(=O)c2ccc(C)cc2)cc1	-9	0	4	-60*	0
CCCN(CC1CC1)C(=O)COC(=O)c1[nH]c(C)c(C(=O)OCC)c1C	-7	1	30*	15	0
Cc1ccccc1CCN(C(=O)CN1C(=O)c2ccccc2S1(=O)=O)C(C(=O)NCC1CCCO1)c1ccncc1 (configuration not stated)	0	3	1	-12	0
O=S(=O)(NCCc1csc(-c2cccc(F)c2)n1)c1cc(F)ccc1F	-4	-2	7	-1	0
O=C(COc1ccc(S(=O)(=O)NC2CCCCC2)cc1)N1CCN(c2ccc(F)cc2)CC1	-8	-1	10	-30*	1
COc1ccc(Br)cc1S(=O)(=O)N1CCOCC1	0	-2	2	-10	1
CN(CCCC[C@H](CNCc1ccc(-c2ccccc2)cc1)N1C[C@H](c2ccccc2)N(CCc2ccc(Cl)c(Cl)c2)C(=O)C1=O)Cc1ccc(-c2ccccc2)cc1	2	2	3	10	0
CC(C)Cc1nnc(NC(=O)CCS(=O)(=O)c2ccc(Cl)cc2)s1	6	3	6	10	0
CN(C)CCNc1ncnc2sc(-c3ccccc3)cc12	-1	3	1	1	-2
CC1CCN(S(=O)(=O)c2ccc3c(c2)CC(C)N3C(=O)C2CCC2)CC1 (configuration not stated)	-13	-7	12	-34*	0
